From PubChem BioAssay (Tox21) come the findings set out here.

Each structure is given as a SMILES string. Several values for one entry are separate records, joined by “and”; a condition that tells them apart may be missing. Equal values may be shown once. Inconclusive results are not listed. Activity calls are given as the source filed them. Unless noted, calls come from the whole dose curve; as a rule, active = well fitted curve in the direction sought with a large enough effect in the repeat runs; inconclusive = weak or mixed curves; inactive = no such curve, though single readings can be large; an effect the other way counts as inactive or inconclusive.

Test [1] can be described thus: qHTS assay for small molecule agonists of the p53 signaling pathway (AID 651631; calls by dose curve; note: nearly all actives have a fitted effect of over 15% in size; note: potency is the fitted concentration of half-maximal effect). The gist of the method:
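HCT-116 cells carrying a stable p53 response element–beta-lactamase reporter were plated, rested 5 h at 37 °C, then exposed to compound in DMSO for 16 h at 37 °C; reporter activity was read as FRET substrate fluorescence after 2 h at room temperature.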
(qHTS replaces the single test concentration by a dilution series.)

Test [2] can be described thus: qHTS assay for small molecules that induce genotoxicity in human embryonic kidney cells expressing luciferase-tagged ATAD5 (AID 651632). Note: nearly all actives have a fitted effect of over 15% in size. The gist of the method: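 HEK293T cells carrying a luciferase reporter tagged to ATAD5 were exposed to compound or DMSO vehicle for 16 hr at 37C, 5% CO2. Amplite was added, and after 30 min at room temperature luciferase activity was read as a marker of ATAD5 induction.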

A short description of test [3]: qHTS assay for small molecule agonists of the p53 signaling pathway - cell viability (AID 651633; calls by dose curve; note: nearly all actives have a fitted effect of over 30% in size). In outline:
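Viability counter-read: CellTiter-Glo luminescence (30 min, room temperature) in the same p53RE-bla plates. These plates had been exposed to compounds for 16 h at 37 C.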

A short description of test [4]: qHTS assay for small molecules that induce genotoxicity in human embryonic kidney cells expressing luciferase-tagged ATAD5 - cell viability (AID 651634; calls by dose curve; note: nearly all actives have a fitted effect of over 25% in size). The gist of the method: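 HEK293T cells expressing luciferase-tagged ATAD5 were exposed to compound or DMSO for 15.5 hr at 37C, 5% CO2. Viability was then read as live-cell protease activity by CellTiter-Fluor fluorescence after 30 min at 37C.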

Test [5] is described as follows: qHTS assay to test for compound auto fluorescence at 590 nm (red) in HepG2 cells (AID 720674). In outline:
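Red autofluorescence (Ex/Em 540/590 nm, Rose Bengal sodium equivalents) was measured in HepG2 cells, 2,000 per well in MEM plus 10% FBS, plated overnight at 37 C. Readings were taken 1 hr after adding 23 nL compound or DMSO, at 37 C and 5% CO2.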

The nature of test [6]: qHTS assay to test for compound auto fluorescence at 535 nm (green) in HepG2 cells (AID 720675).
Test [7] is described as follows: qHTS assay to test for compound auto fluorescence at 460 nm (blue) in HEK293 cells (AID 720678). Note: potency is the fitted concentration of half-maximal effect. In outline:
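Intrinsic compound fluorescence is recorded in live HEK293 cultures after overnight incubation at 37C, 5% CO2, using excitation 405 nm and emission 460 nm. Values are referenced to triamterene.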

A short description of test [8]: qHTS assay to test for compound auto fluorescence at 590 nm (red) in HEK293 cells (AID 720679). In outline:
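Red autofluorescence, HEK293 cells: 2,000 cells/well; attach 4-5 hr 37C; add 23 nL cpd or DMSO; incubate o/n 37C 5% CO2; read Ex540/Em590; Rose Bengal sodium reference.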

A short description of test [9]: qHTS assay to test for compound auto fluorescence at 535 nm (green) in HEK293 cells (AID 720680).
A short description of test [10]: qHTS assay to test for compound auto fluorescence at 460 nm (blue) in HEK293 cell free culture (AID 720681). Note: potency is the fitted concentration of half-maximal effect. In outline:
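Blue fluorescence (Ex 405/Em 460 nm, triamterene-equivalent) was read immediately after pin transfer of compound or DMSO into medium (DMEM, 10% FBS) without cells.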

Test [11] in a line: qHTS assay to test for compound auto fluorescence at 590 nm (red) in HEK293 cell free culture (AID 720683). The gist of the method: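 Red-channel autofluorescence of compounds in culture medium (DMEM, 10% FBS), no cells, measured at 540/590 nm. Rose Bengal sodium is the reference fluorophore for equivalence.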
Test [12] can be described thus: qHTS assay to test for compound auto fluorescence at 590 nm (red) in HepG2 cell free culture (AID 720684). In outline:
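Plate contents were MEM with 10% FBS plus test compound or DMSO, no cells. Fluorescence was recorded with 540 nm excitation and 590 nm emission.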

Test [13] in a line: qHTS assay to test for compound auto fluorescence at 460 nm (blue) in HepG2 cell free culture (AID 720685). Note: potency is the fitted concentration of half-maximal effect. In outline: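 Compound (23 nL) or DMSO pinned into cell-free MEM with 10% FBS; blue fluorescence read at 405/460 nm excitation/emission, expressed as auto-fluorescence equivalency to triamterene.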
The nature of test [14]: qHTS assay to test for compound auto fluorescence at 535 nm (green) in HepG2 cell free culture (AID 720686).
Test [15] in a line: qHTS assay to test for compound auto fluorescence at 460 nm (blue) in HepG2 cells (AID 720687). Note: potency is the fitted concentration of half-maximal effect. In outline:
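Blue-channel autofluorescence (Ex/Em 405/460 nm, triamterene-equivalent) was measured after 1 hr compound exposure at 37 C, 5% CO2. Cells were HepG2, plated overnight at 37 C in MEM plus 10% FBS.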

Test [16] is described as follows: qHTS assay to test for compound auto fluorescence at 535 nm (green) in HEK293 cell free culture (AID 720682). In outline:
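Read-out: 485/535 nm fluorescence intensity, calibrated against fluorescein. Medium only (DMEM + 10% FBS, no cells); test compound or DMSO vehicle added by pintool before plate reading.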

The nature of test [17]: qHTS assay for small molecule disruptors of the mitochondrial membrane potential - cell viability (AID 720634; calls by dose curve;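 note: human HepG2 liver cancer cells; nearly all actives have a fitted effect of over 20% in size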). The gist of the method:
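HepG2 cells seeded overnight at 37 C, then exposed to compound or DMSO for 1 hr at 37 C, 5% CO2. m-MPI dye added, then CellTiter-Glo for 30 min at room temperature; viability read as ATP luminescence.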

A short description of test [18]: qHTS assay for small molecule disruptors of the mitochondrial membrane potential (AID 720635). Note: potency is the fitted concentration of half-maximal effect. In outline:
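Mitochondrial membrane potential tracked with Mito-MPS dye, red aggregates (ex 540/em 590 nm) against green monomers (ex 490/em 535 nm). Compound treatment 1 hr at 37C, dye 30 min in HepG2.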

For test [19], the target named is Glucocorticoid receptor (Homo sapiens) (UniProt P04150). In words: qHTS assay to identify small molecule agonists of the glucocorticoid receptor (GR) signaling pathway (AID 720691; active = well fitted activation curve with a large enough effect in the signal ratio in the repeat runs, not every such curve was filed as active; the % refers to the signal ratio). As to conditions: GR-bla HeLa, beta-lactamase reporter ratio, 18 h; activation: at 62.4 µM (top of the series). The gist of the method: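 GR-bla HeLa cells (beta-lactamase reporter under glucocorticoid response element) were plated 4 h at 37 C/5% CO2, given compounds in DMSO, and incubated 18 h at 37 C. LiveBLAzer B/G FRET substrate was added for 2 h at room temperature, then fluorescence intensity read.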
Glucocorticoid receptor (Homo sapiens), sequence (P04150 whole entry, looked up): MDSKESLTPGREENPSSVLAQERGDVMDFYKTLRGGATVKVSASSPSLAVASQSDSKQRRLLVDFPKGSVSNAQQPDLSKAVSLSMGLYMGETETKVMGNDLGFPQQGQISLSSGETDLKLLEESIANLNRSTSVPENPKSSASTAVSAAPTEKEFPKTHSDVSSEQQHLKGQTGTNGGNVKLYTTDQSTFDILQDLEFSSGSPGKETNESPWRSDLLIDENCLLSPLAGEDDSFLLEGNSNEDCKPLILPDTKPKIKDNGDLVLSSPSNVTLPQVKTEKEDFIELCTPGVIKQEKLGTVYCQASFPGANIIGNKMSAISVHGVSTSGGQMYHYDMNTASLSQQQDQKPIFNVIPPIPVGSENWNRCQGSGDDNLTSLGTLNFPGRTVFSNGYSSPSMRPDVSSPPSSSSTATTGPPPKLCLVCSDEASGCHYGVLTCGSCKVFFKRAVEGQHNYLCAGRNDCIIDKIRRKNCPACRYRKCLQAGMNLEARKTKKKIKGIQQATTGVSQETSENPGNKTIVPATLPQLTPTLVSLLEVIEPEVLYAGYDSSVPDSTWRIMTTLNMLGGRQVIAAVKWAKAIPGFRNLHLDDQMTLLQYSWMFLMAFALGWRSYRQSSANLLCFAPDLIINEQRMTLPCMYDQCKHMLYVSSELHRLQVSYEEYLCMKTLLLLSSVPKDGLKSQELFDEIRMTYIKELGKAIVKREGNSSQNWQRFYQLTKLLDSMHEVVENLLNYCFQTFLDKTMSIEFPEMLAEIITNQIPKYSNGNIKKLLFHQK

Test [20] shares this target. Kind of test: qHTS assay to identify small molecule antagonists of the glucocorticoid receptor (GR) signaling pathway (AID 720692; active = well fitted inhibition curve with a large enough effect in the signal ratio in the repeat runs, not every such curve was filed as active; the % refers to the signal ratio; note: potency is the fitted concentration of half-maximal effect). In outline: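 GR-bla HeLa cells (beta-lactamase reporter under glucocorticoid response element) were pre-plated 4 h at 37 C, treated with compounds plus 5 nM dexamethasone (final) for 18 h, then read by LiveBLAzer B/G FRET fluorescence after 2 h.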
Tags give direction and shape of the fitted curve or compound fluorescence and quenching.

On to `O=[N+]([O-])c1ccc(Cl)c(Cl)c1Cl`, for which the Potency result in test [1], in test [2], in test [3], in test [4], in [6] and in [7] was “inactive” throughout. In addition, the Potency result in test [10], in test [13], in test [14] and in test [15] was “inactive” throughout. In addition, the result in test [5], in test [8], in [9], in [11] and in test [12] was inactive.

For `Cc1nn(-c2cc(NS(C)(=O)=O)c(Cl)cc2Cl)c(=O)n1C(F)F`, the Potency entry in test [1], in [2], in test [3], in test [4], in [6] and in test [10] was “inactive” each time. The Potency result in [13], in test [14] and in test [15] was “inactive” throughout. The result in test [5], in test [9], in test [16], in [11] and in test [12] was inactive.

Take `CCCC[N+]1(C)CCCC1` (tested in a mixture with another compound): the Potency result in [1], in test [2], in test [3], in test [4], in test [6] and in [10] was “inactive” throughout. Further, the Potency entry in [13], in test [14] and in test [15] was “inactive” each time. Moreover, the call in test [8], in test [9], in test [16], in test [11] and in test [12] was inactive.

As to `Cc1cccc(Cc2cnc[nH]2)c1C`, the Potency entry in test [1], in test [2], in test [3], in [17], in test [18] and in [6] was “inactive” each time. Further, the Potency result in [7], in test [10], in [13], in test [14], in test [15] and in test [19] was “inactive” each time. In [20], the Potency result is “inactive”. Moreover, the compound was called inactive in test [5], in test [8], in [9], in [11] and in test [12].

For `N#CCCl`, the Potency entry in test [1], in [2], in [3], in [17], in test [18] and in test [6] was “inactive” throughout. The Potency entry in [7], in [10], in [13], in [14] and in test [15] was “inactive” throughout. Moreover, the compound was classed as inactive in [5], in test [8], in test [9], in test [16] and in test [12].

With `CC[C@]1(O)CC[C@H]2[C@@H]3CCC4=CCCC[C@@H]4[C@H]3CC[C@@]21C`, the Potency was 3.76 µM (active) in test [1], 7.5 µM (active) in test [18] and 1.69 µM (active) in [20]. Moreover, the Potency entry in test [2], in test [3], in test [6], in [7], in test [10] and in test [13] was “inactive” throughout. Also, the Potency result in test [14] and in test [15] was “inactive” in each case. Also, the result in test [5], in test [8], in [9], in test [16] and in test [12] was inactive.

Consider `O=C(Cl)c1ccccc1F`, for which the Potency entry in test [1], in test [2], in test [3], in [17], in [18] and in [6] was “inactive” throughout. In addition, the Potency entry in [7], in [10], in test [13], in [14] and in test [15] was “inactive” each time. Besides, the outcome in test [8], in [9], in test [16] and in [12] was inactive.

`COc1ccc2c(c1OC)C(=O)O[C@@H]2[C@H]1c2cc3c(cc2CCN1C)OCO3`: the Potency result in test [1], in test [2], in [3], in [4], in test [6] and in test [7] was “inactive” each time. For the same compound, the Potency entry in test [10], in test [13], in [14] and in test [15] was “inactive” each time. In addition, the call in test [5], in test [8], in test [9], in [16], in test [11] and in test [12] was inactive.

Take `CC1=C2C[C@H]3[C@@H](CC=C4C[C@@H](O)CC[C@@]43C)[C@@H]2CC[C@]12O[C@@H]1C[C@H](C)CN[C@H]1[C@H]2C`: the Potency result in test [1], in [2], in [3], in [4], in test [6] and in [10] was “inactive” throughout. Moreover, the Potency result in test [13], in test [14], in test [15] and in test [19] was “inactive” each time. Further, the compound was classed as inactive in test [5], in [8], in test [9], in test [16], in [11] and in test [12].

Consider `CN=C=O`, for which the Potency entry in [1], in [3], in test [4], in test [17], in test [6] and in test [7] was “inactive” in each case. Besides, the Potency entry in test [10], in test [13], in [14] and in test [15] was “inactive” throughout. Further, the outcome in test [5], in test [8], in test [9], in test [16] and in test [12] was inactive.

Take `CN1CCc2cc3c(cc2C1O)OCO3` (centres undefined): the Potency in [1] is 61.5 µM (active); in test [7] it was 35.5 µM [fluorescent] (active); in [10], 39.8 µM (active); in [13], 39.8 µM [fluorescent] (active); in test [15], 39.8 µM [fluorescent] (active). Also, the Potency result in [2], in [3], in test [6] and in test [14] was “inactive” in each case. In addition, the compound was called inactive in test [5], in test [8], in test [9], in [16], in test [11] and in test [12].

Turning to `CCN(CC)Cc1nccn1-c1ccc([N+](=O)[O-])cc1C(=O)c1ccccc1Cl`, the Potency result in test [1], in test [2], in test [3], in test [18], in test [6] and in test [7] was “inactive” in each case. The Potency result in test [10], in [13], in test [14], in test [15] and in test [20] was “inactive” throughout. The outcome in [5], in test [8], in [9], in [16], in test [11] and in [12] was inactive.

`ClC1=C(Cl)[C@]2(Cl)[C@@H]3[C@H]4C[C@H]([C@@H]5O[C@H]45)[C@@H]3[C@@]1(Cl)C2(Cl)Cl`: the Potency entry in test [1], in test [2], in [3], in [17], in [6] and in test [7] was “inactive” in each case. Besides, the Potency result in test [10], in test [13], in test [14], in test [15], in [19] and in test [20] was “inactive” each time. Moreover, the Potency in [18] is 16.8 µM (active) and 19.3 µM (active). Further, the result in test [5], in test [8], in test [9] and in [11] was inactive.

For `C#CC1(O)CCCCC1`, the Potency result in [1], in test [2], in [3], in test [4], in test [6] and in [7] was “inactive” in each case. Besides, the Potency result in [10], in test [13], in [14] and in test [15] was “inactive” each time. Further, the result in test [5], in test [8], in test [9], in [11] and in [12] was inactive.
